The source made the active and inactive calls. Calls come from the whole dose curve; as a rule, active = well fitted curve in the direction sought with a large enough effect; inconclusive = small, poorly fitted or top-dose-only effect, or another doubt; inactive = no such curve, though single readings can be large; an effect the other way counts as inactive or inconclusive.

Alpha-galactosidase (Coffea arabica), sequence (Q42656 whole entry, looked up): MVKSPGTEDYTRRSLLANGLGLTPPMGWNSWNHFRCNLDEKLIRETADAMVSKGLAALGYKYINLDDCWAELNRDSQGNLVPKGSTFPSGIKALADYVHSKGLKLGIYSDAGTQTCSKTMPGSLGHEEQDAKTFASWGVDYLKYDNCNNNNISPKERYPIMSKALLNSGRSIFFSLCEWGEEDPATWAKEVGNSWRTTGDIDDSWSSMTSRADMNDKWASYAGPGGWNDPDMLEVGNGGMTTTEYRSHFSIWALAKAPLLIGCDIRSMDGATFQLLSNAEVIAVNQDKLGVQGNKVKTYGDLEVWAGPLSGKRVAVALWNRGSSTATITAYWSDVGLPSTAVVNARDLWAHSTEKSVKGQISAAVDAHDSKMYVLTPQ

The first assay addresses Alpha-galactosidase (Coffea arabica) (UniProt Q42656). Nature of the assay: Counterscreen for Glucocerebrosidase Inhibitors: qHTS Assay for Coffee Bean alpha-Galactosidase at pH 4.5 (AID 957). The following applies: purified coffee bean alpha-galactosidase, fluorogenic substrate; series mostly up to 76.9 µM. In outline:
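Coffee bean enzyme (2 nM) with 80 uM 4-methylumbelliferyl alpha-D-galactopyranoside in 50 mM citric acid, 0.005% Tween-20, pH 4.5, 20 min at room temperature; compounds 0.7 nM–77 uM. Stopped at pH 10, fluorescence 365/440 nm; AC50 from Hill fits.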
In general terms: A counterscreen serves to expose hits that act by an unwanted route or on another target.
Regarding `Clc1ccc(C(c2ccc(Cl)cc2)n2cc[n+](C[C@@H](OCc3ccc(Cl)cc3Cl)c3ccc(Cl)cc3Cl)c2)cc1`, the call was inactive.

For `CC(=O)[C@@H]1CC[C@@H]2[C@@H]3CC=C4C[C@H](OS(=O)(=O)O)CC[C@@]4(C)[C@H]3CC[C@]21C`, the call was inactive.

As to `C[C@@H](COc1ccccc1)N(CCCl)Cc1ccccc1`, the compound was called inactive.

Take `O=c1[nH]c(=O)n([C@H]2C[C@H](O)[C@H](CO)O2)cc1/C=C\Br`: the outcome was inactive.

Take `N#CC(=C(/N)Sc1ccccc1N)/C(C#N)=C(/N)Sc1ccccc1N`: the outcome was inactive.

For another assay the target is unchanged. Nature of the assay: Counterscreen for Glucocerebrosidase Inhibitors: qHTS Assay for Coffee Bean alpha-Galactosidase at pH 5.9 (AID 998). The following applies: coffee bean alpha-galactosidase enzyme assay; series mostly up to 76.9 µM. In outline: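 Compounds were titrated from 0.7 nM to 77 uM against green coffee bean alpha-galactosidase (2 nM) using 80 uM fluorogenic 4-methylumbelliferyl substrate. After 20 min at room temperature, reactions were stopped at pH 10 and read by fluorescence.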
As to `O=C1OC(=O)[C@@H]2[C@@H]1[C@@H]1CC[C@H]2O1`, the call was inactive.

Take `Clc1ccc(C(c2ccc(Cl)cc2)n2cc[n+](C[C@@H](OCc3ccc(Cl)cc3Cl)c3ccc(Cl)cc3Cl)c2)cc1`: the compound was called inactive.

For `O[Si@](CCCN1CCCCC1)(c1ccc(F)cc1)C1CCCCC1`, the call was inactive.

With `C[C@@H](COc1ccccc1)N(CCCl)Cc1ccccc1`, the outcome was inactive.

On to `O=c1[nH]c(=O)n([C@H]2C[C@H](O)[C@H](CO)O2)cc1/C=C\Br`, for which the compound was classed as inactive.

Regarding `N#CC(=C(/N)Sc1ccccc1N)/C(C#N)=C(/N)Sc1ccccc1N`, the compound was classed as inactive.

The values are drawn from PubChem BioAssay (NCATS).
